# From PubChem BioAssay (NCATS)
# Results filed as inconclusive are left out. Entries that show only a call come without a potency. Active and inactive are the calls of the source. Calls come from the whole dose curve; as a rule, active = well fitted inhibition curve with a large enough effect; inconclusive = small, poorly fitted or top-dose-only effect; inactive = flat fitted curve, though single readings scatter.
# How the values were obtained:
# Test in all cases: qHTS profiling for inhibitors of Plasmodium falciparum proliferation (AID 504749); note: nearly all actives have a fitted effect of over 60% in size
# Conditions in all cases: P. falciparum in erythrocytes, SYBR Green DNA, 72 h; series mostly up to 28.7 µM
# CP211 = system: CP211
# Summary of the method: (§1)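 Parasite proliferation within erythrocytes, 72 h exposure. Endpoint: SYBR Green I fluorescence after overnight lysis at room temperature. Controls: 0.29 uM artemisinin, DMSO.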
# CP215 = system: CP215
# Summary of the method: as §1
# CP217 = system: CP217
# Summary of the method: as §1
# CP237 = system: CP237
# Summary of the method: as §1
# CP238 = system: CP238
# Summary of the method: as §1
# CP247 = system: CP247
# Summary of the method: as §1
# CP250 = system: CP250
# Summary of the method: as §1
# CP252 = system: CP252
# Summary of the method: as §1
# CP260 = system: CP260
# Summary of the method: as §1
# CP256 = system: CP256
# Summary of the method: as §1
# Potency is the fitted concentration of half-maximal effect.
SMILES,Potency (CP211),Potency (CP215),Potency (CP217),Potency (CP237),Potency (CP238),Potency (CP247),Potency (CP250),Potency (CP252),Potency (CP260),Potency (CP256)
C1CCC(NC2CCCCC2)CC1,inactive,inactive,inactive,inactive,inactive,inactive,inactive,inactive,inactive,–
NC(=O)CN1CC(O)CC1=O (stereo not given),inactive,inactive,inactive,inactive,inactive,inactive,inactive,inactive,inactive,inactive
C[C@]12CCC(=O)C(O)=C1CC[C@@H]1[C@H]3CCC(=O)[C@@]3(C)CC[C@@H]12,inactive,inactive,inactive,inactive,inactive,inactive,–,inactive,inactive,–
C#CC1(O)CCC2C3CCC4=CC(=O)CCC4(C)C3CCC21C (stereo not given),inactive,inactive,inactive,inactive,inactive,inactive,inactive,inactive,inactive,inactive
CN1C2CCC1CC(OC(=O)c1cc(Cl)cc(Cl)c1)C2 (stereo not given),inactive,inactive,inactive,inactive,inactive,inactive,inactive,inactive,inactive,inactive
O=[N+]([O-])c1ccc([As](=O)(O)O)cc1,7.57 µM (active),7.57 µM (active),7.94 µM (active),7.94 µM (active),11.2 µM (active),–,7.08 µM (active),7.08 µM (active),7.08 µM (active),10 µM (active)
COC(C)(C)CCCC(C)C/C=C/C(C)=C/C(=O)OC(C)C (stereo not given),–,–,–,12.6 µM (active),inactive,–,–,–,–,–
CC(C)NC(C)Cc1ccc(I)cc1 (stereo not given),inactive,–,inactive,–,inactive,inactive,inactive,inactive,inactive,inactive
CC(=O)OCC1=C(C(=O)O)N2C(=O)[C@@H](N)[C@@H]2SC1,inactive,inactive,–,inactive,–,–,–,–,inactive,–
CCCCCCCCCCCCCCCC[N+](C)(C)C,13.5 µM (active),–,–,7.08 µM (active),–,–,8.91 µM (active),–,5.62 µM (active),–
Cc1ccc(Cl)c(O)c1,inactive,inactive,inactive,inactive,inactive,inactive,inactive,inactive,inactive,inactive
CC(=O)[O][Hg][c]1ccccc1,15.1 µM (active),6.01 µM (active),7.08 µM (active),4.47 µM (active),5.62 µM (active),5.62 µM (active),7.08 µM (active),8.91 µM (active),3.98 µM (active),8.91 µM (active)
CCCCc1ccc(C(=O)O)nc1,inactive,inactive,inactive,inactive,inactive,inactive,inactive,inactive,inactive,inactive
CN[C@@H]1C[C@@H](c2ccc(Cl)c(Cl)c2)c2ccccc21,–,–,–,–,inactive,–,inactive,–,–,–
COC(=O)c1cncn1C(C)c1ccccc1 (stereo not given),inactive,inactive,–,–,–,–,–,–,–,–
O=C(O)COc1ccccc1,inactive,inactive,inactive,inactive,inactive,inactive,inactive,inactive,inactive,inactive
C=CCN1CC[C@]23CCCCC2[C@H]1Cc1ccc(O)cc13 (stereo not given in full),inactive,inactive,inactive,–,inactive,inactive,inactive,inactive,inactive,inactive
COC(=O)[C@@H](N)CCCN=C(N)N[N+](=O)[O-],inactive,inactive,inactive,inactive,inactive,inactive,inactive,inactive,inactive,inactive
O=C(O)C(Cl)Cl,inactive,inactive,inactive,inactive,inactive,inactive,inactive,inactive,inactive,inactive
CN(C)[C@@H]1C(=O)C(C(N)=O)=C(O)[C@@]2(O)C(=O)C3=C(O)c4c(O)cccc4[C@@](C)(O)[C@H]3[C@H](O)[C@@H]12,inactive,–,inactive,–,inactive,inactive,inactive,–,–,–
Cc1cc(O)ccc1Cl,inactive,inactive,inactive,inactive,inactive,inactive,inactive,inactive,inactive,inactive
CCCN1CCC[C@H](c2cccc(O)c2)C1,inactive,inactive,inactive,–,inactive,–,inactive,inactive,inactive,inactive
NC1=NC(=O)N2CC12 (stereo not given),–,inactive,–,–,inactive,–,inactive,inactive,10 µM (active),–
CC[N+]1(CCOC(=O)C(O)(c2ccccc2)c2ccccc2)CCCCC1,inactive,inactive,inactive,inactive,–,–,inactive,inactive,inactive,–
c1ccc(C2(c3ccccc3)CC2C2=NCCN2)cc1 (stereo not given),inactive,inactive,inactive,inactive,inactive,inactive,inactive,inactive,–,–
CCCCCCCCCC(CC)c1ccc(S(=O)(=O)O)cc1 (stereo not given),inactive,inactive,inactive,inactive,inactive,inactive,inactive,inactive,inactive,inactive
